The panel holds about 79,000 compounds, 15% with a hit somewhere; the sample as a whole holds those more often. Activity calls are given as the source filed them. Rule as the data show it: active = growth inhibition above about 70%; inactive = the rest.
Columns and labels:
[1] = NCI Yeast Anticancer Drug Screen. Data for the rad52 strain (AID 147);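 also: 0% = growth of vehicle-treated control cultures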; details: S. cerevisiae rad52 mutant growth inhibition, active compounds read high
In short: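 Read-out: growth inhibition versus vehicle-treated controls. Cells were a DNA repair-deficient yeast strain treated with compounds.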

[2] = NCI Yeast Anticancer Drug Screen. Data for the wt1 strain (AID 149);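 also: 0% = growth of vehicle-treated wt1 cultures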; details: S. cerevisiae wt1 strain (SPY 50644) growth inhibition, active compounds read high
In short: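 Growth inhibition read against vehicle controls after compound exposure of the wt1 yeast strain.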

[3] = NCI Yeast Anticancer Drug Screen. Data for the mgt1 strain (AID 153); details: S. cerevisiae mgt1 mutant growth inhibition, active compounds read high
In short: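 mgt1 yeast grown with test compound; read-out is growth inhibition versus vehicle-treated cultures.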

[4] = NCI Yeast Anticancer Drug Screen. Data for the rad50 strain (AID 155);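 also: 0% = growth of vehicle-only cultures of the same strain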; details: S. cerevisiae rad50 strain growth inhibition, active compounds read high
In short: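 Readout: growth inhibition relative to vehicle-treated cultures. Compound exposure was carried out in a genetically defined yeast strain deficient in DNA damage repair.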

[5] = NCI Yeast Anticancer Drug Screen. Data for the mec2-1 strain (AID 157); details: S. cerevisiae mec2-1 strain, active compounds read high
In short: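 Yeast mec2-1 mutant treated with compound. Readout: growth inhibition vs vehicle controls.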

[6] = NCI Yeast Anticancer Drug Screen. Data for the rad14 strain (AID 159);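 also: 0% = growth of vehicle-treated control cultures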; details: S. cerevisiae rad14 strain growth inhibition, active compounds read high
In short: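 Growth inhibition vs vehicle controls; genetically altered yeast strain (DNA damage repair defect) treated with test compounds.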

[7] = NCI Yeast Anticancer Drug Screen. Data for the sgs1 mgt1 strain (AID 161);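 also: 0% = growth of cultures given vehicle only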; details: S. cerevisiae sgs1 mgt1 strain, active compounds read high
In short: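 Genetically altered yeast, compound exposure, growth inhibition relative to vehicle.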

[8] = NCI Yeast Anticancer Drug Screen. Data for the CLN2oe strain (AID 163);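 also: 0% = growth of vehicle-only control cultures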; details: S. cerevisiae CLN2oe strain, active compounds read high
In short: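 Read-out: yeast growth inhibition, expressed relative to vehicle-only controls. The strain bears an engineered cell-cycle alteration.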

[9] = NCI Yeast Anticancer Drug Screen. Data for the cln2 rad14 strain (AID 165);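 also: 0% = growth equal to vehicle treated cultures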; details: S. cerevisiae cln2 rad14 strain, active compounds read high
In short: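 cln2 rad14 yeast strain; compound exposure; growth inhibition read vs vehicle controls.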

[10] = NCI Yeast Anticancer Drug Screen. Data for the bub3 strain (AID 167); details: S. cerevisiae bub3 mutant strain, active compounds read high
In short: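 Readout: yeast growth inhibition, expressed relative to vehicle-only wells. The test organism is a mutant strain from a panel with lesions in DNA repair or checkpoint genes.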

[11] = NCI Yeast Anticancer Drug Screen. Data for the wt2 strain (AID 169);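 also: 0% = growth of vehicle-treated yeast cultures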; details: S. cerevisiae wt2 strain growth inhibition, active compounds read high
In short: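 Read-out: growth inhibition versus vehicle-treated control cultures after compound exposure of the yeast strain.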

[12] = NCI Yeast Anticancer Drug Screen. Data for the mlh1 strain (AID 171);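 also: 0% = growth of vehicle-treated control cultures of the same strain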; details: S. cerevisiae mlh1 strain growth inhibition, active compounds read high
In short: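 Read-out: growth inhibition versus vehicle controls. Strain: engineered yeast with a defined DNA repair or cell cycle defect, compound-treated.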

[13] = NCI Yeast Anticancer Drug Screen. Data for the mlh1 rad18 strain (AID 175); details: S. cerevisiae mlh1 rad18 strain growth inhibition, active compounds read high
In short: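 Yeast w/ defined DNA-repair lesions; compound exposure; growth vs vehicle controls → % inhibition.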

[14] = NCI Yeast Anticancer Drug Screen. Data for the rad18 strain (AID 177); details: S. cerevisiae rad18 mutant growth inhibition, active compounds read high
In short: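 Readout: growth inhibition vs vehicle controls. Cells: genetically altered yeast strain, DNA repair defect.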

[15] = NCI Yeast Anticancer Drug Screen. Data for the sgs1 strain (AID 173);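 also: 0% = growth of vehicle-only control cultures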; details: S. cerevisiae sgs1 mutant, active compounds read high
In short: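 Read-out: yeast growth inhibition relative to vehicle controls, following compound exposure of a strain with a defined DNA repair/cell cycle alteration.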

[16] = at 5.0 µM (retest, dose inferred, filed as 0.5)
[17] = at 50.0 µM (retest, dose inferred, filed as 5.0)

Measured: growth inhibition

COc1ccc2nc(CCc3ccccc3)ccc2c1
inactive: [1]; at 1.2 µM -18% | [1]; at 3.7 µM -25% | [1]; at 11.0 µM -14% | [1]; at 33.0 µM -7% | [2]; at 1.2 µM -5% | [2]; at 3.7 µM -7% | [2]; at 11.0 µM -1% | [2]; at 33.0 µM -7% | [3]; at 1.2 µM -9% | [3]; at 3.7 µM -7% | [3]; at 11.0 µM -6% | [3]; at 33.0 µM -5% | [3]; at 100.0 µM 35% | [4]; at 1.2 µM -20% | [4]; at 3.7 µM -21% | [4]; [16] -6% | [4]; at 11.0 µM -27% | [4]; at 33.0 µM -8% | [4]; [17] 55% | [4]; at 50.0 µM 69.3% | [5]; at 1.2 µM -7% | [5]; at 3.7 µM -5% | [5]; [16] -7% | [5]; at 11.0 µM -8% | [5]; at 33.0 µM -11% | [5]; at 100.0 µM 50% | [6]; at 1.2 µM 3% | [6]; at 3.7 µM -8% | [6]; at 11.0 µM 11% | [6]; at 33.0 µM 2% | [7]; [16] 5% | [8]; at 1.2 µM -12% | [8]; at 3.7 µM -13% | [8]; at 11.0 µM -18% | [8]; at 33.0 µM -16% | [8]; at 100.0 µM 20% | [9]; [16] -6% | [9]; [17] -1% | [9]; at 50.0 µM -7.95% | [10]; at 1.2 µM -6% | [10]; at 3.7 µM 6% | [10]; [16] 14% | [10]; at 11.0 µM 12% | [10]; at 33.0 µM 34% | [11]; at 1.2 µM 5% | [11]; at 3.7 µM 4% | [11]; at 11.0 µM 20% | [11]; at 33.0 µM 39% | [12]; at 1.2 µM -15% | [12]; at 3.7 µM -10% | [12]; at 11.0 µM -12% | [12]; at 33.0 µM -14% | [13]; [16] -6% | [13]; at 50.0 µM 30.9% | [14]; at 1.2 µM -11% | [14]; at 3.7 µM -12% | [14]; at 11.0 µM -13% | [14]; at 33.0 µM -19%
active: [1]; at 100.0 µM 96% | [2]; at 100.0 µM 96% | [4]; at 100.0 µM 94% | [5]; [17] 81% | [5]; at 50.0 µM 84.7% | [6]; at 100.0 µM 95% | [7]; [17] 87% | [7]; at 50.0 µM 84.1% | [10]; [17] 78% | [10]; at 50.0 µM 87.7% | [10]; at 100.0 µM 88% | [11]; at 100.0 µM 99% | [12]; at 100.0 µM 91% | [13]; [17] 70% | [14]; at 100.0 µM 92%

Cc1ccc(C)c(C(=N)c2ccccc2Cc2ccccc2)c1
inactive: [1]; at 1.2 µM -5% | [1]; at 3.7 µM 17% | [2]; at 1.2 µM -3% | [2]; at 3.7 µM 10% | [2]; at 11.0 µM 35% | [3]; at 1.2 µM -3% | [3]; at 3.7 µM 37% | [4]; at 1.2 µM -1% | [4]; at 3.7 µM 7% | [4]; [16] 60% | [5]; at 1.2 µM 2% | [5]; at 3.7 µM 12% | [5]; [16] 0% | [6]; at 1.2 µM 0% | [6]; at 3.7 µM 31% | [6]; at 11.0 µM 52% | [7]; [16] 62% | [8]; at 1.2 µM -3% | [8]; at 3.7 µM 6% | [8]; at 11.0 µM 47% | [9]; [16] 18% | [10]; at 1.2 µM 7% | [10]; at 3.7 µM 29% | [10]; [16] 13% | [12]; at 1.2 µM 0% | [12]; at 3.7 µM 35% | [15]; at 1.2 µM 8% | [15]; at 3.7 µM 60% | [13]; [16] 45% | [14]; at 1.2 µM -3% | [14]; at 3.7 µM 20% | [14]; at 11.0 µM 67%
active: [1]; at 11.0 µM 70% | [1]; at 33.0 µM 94% | [1]; at 100.0 µM 97% | [2]; at 33.0 µM 90% | [2]; at 100.0 µM 97% | [3]; at 11.0 µM 75% | [3]; at 33.0 µM 94% | [3]; at 100.0 µM 97% | [4]; at 11.0 µM 71% | [4]; at 33.0 µM 92% | [4]; [17] 96% | [4]; at 50.0 µM 98.4% | [4]; at 100.0 µM 95% | [5]; at 11.0 µM 72% | [5]; at 33.0 µM 95% | [5]; [17] 94% | [5]; at 50.0 µM 97.3% | [5]; at 100.0 µM 97% | [6]; at 33.0 µM 93% | [6]; at 100.0 µM 98% | [7]; [17] 94% | [7]; at 50.0 µM 97.5% | [8]; at 33.0 µM 95% | [8]; at 100.0 µM 98% | [9]; [17] 93% | [9]; at 50.0 µM 93.4% | [10]; at 11.0 µM 77% | [10]; at 33.0 µM 96% | [10]; [17] 97% | [10]; at 50.0 µM 97.4% | [10]; at 100.0 µM 95% | [12]; at 11.0 µM 80% | [12]; at 33.0 µM 92% | [12]; at 100.0 µM 98% | [15]; at 11.0 µM 86% | [15]; at 33.0 µM 95% | [15]; at 100.0 µM 97% | [13]; [17] 94% | [13]; at 50.0 µM 98.2% | [14]; at 33.0 µM 94% | [14]; at 100.0 µM 96%

— PubChem BioAssay (NCI)
